In PubChem BioAssay (NCATS):
Several values for one entry are separate records, joined by “and”; a condition that tells them apart may be missing. Equal values may be shown once. Inconclusive results are not listed. A structure can be active in one record and inactive in another. Activity calls are given as the source filed them. Unless noted, calls come from the whole dose curve; as a rule, active = well fitted inhibition curve with a large enough effect; inconclusive = small, poorly fitted or top-dose-only effect; inactive = flat fitted curve, though single readings scatter.

Experiments:
[1] = AP1 Signaling Pathway (AID 357; active = well fitted curve in either direction with a large enough effect, not every such curve was filed as active; note: % is set by controls: 0 for no effect and ±100 for the full control effect)
How it was run: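 Modulation of EGF-driven AP-1 transcription was assessed with a beta-lactamase reporter in ME-180 cells. Compound and EC50 EGF were co-incubated 5 hours at 37 °C before 2.5-hour CCF4 loading at room temperature and dual-emission reading.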

[2] = NFAT Signaling Pathway (AID 444; active = well fitted curve in either direction with a large enough effect, not every such curve was filed as active;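 note: carbachol stimulus at about its EC50 of 1 µM final; % is set by controls: 0 for no effect and ±100 for the full control effect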); settings: Jurkat NFAT-bla M1, carbachol, beta-lactamase ratio, 5 h; at 17.2 µM (top of the series) unless noted
How it was run: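 Read-out: CCF4 FRET ratio (460 nm/530 nm) after 1 h RT dye loading, used for %activity and AC50 from titration series. Cells: Jurkat NFAT-β-lactamase/M1 line, treated with compound plus 1 uM carbachol for 5 h, 37 °C.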

[3] = Stat Signaling Pathway (AID 446; active = well fitted curve in either direction with a large enough effect, not every such curve was filed as active;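 note: ME-180 cervical cancer cells given 40 pM IL-6 alongside compound; SIE-controlled beta-lactamase reporter measured as 460/530 nm FRET emission ratio; % is set by controls: 0 for no effect and ±100 for the full control effect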)
How it was run: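 Reporter line: ME-180 cervical carcinoma, SIE-beta-lactamase. Treatment: compound with 40 pM IL-6, 5 hrs, 37 C, in low-serum OPTI-MEM with 10 mM HEPES pH 7.3. Detection: 460/530 nm fluorescence.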

[4] = target: Glucocorticoid receptor (Homo sapiens) (UniProt P04150); test: GR-GFP Redistribution (AID 450;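 active = compounds whose dose series gives a full or clear partial fitted curve of increased nuclear translocation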; note: potency is the fitted concentration of half-maximal effect); settings: U2OS GR-GFP nuclear translocation, laser cytometry, 2 h
Glucocorticoid receptor (Homo sapiens), sequence (P04150 whole entry, looked up, the tested form may be a part): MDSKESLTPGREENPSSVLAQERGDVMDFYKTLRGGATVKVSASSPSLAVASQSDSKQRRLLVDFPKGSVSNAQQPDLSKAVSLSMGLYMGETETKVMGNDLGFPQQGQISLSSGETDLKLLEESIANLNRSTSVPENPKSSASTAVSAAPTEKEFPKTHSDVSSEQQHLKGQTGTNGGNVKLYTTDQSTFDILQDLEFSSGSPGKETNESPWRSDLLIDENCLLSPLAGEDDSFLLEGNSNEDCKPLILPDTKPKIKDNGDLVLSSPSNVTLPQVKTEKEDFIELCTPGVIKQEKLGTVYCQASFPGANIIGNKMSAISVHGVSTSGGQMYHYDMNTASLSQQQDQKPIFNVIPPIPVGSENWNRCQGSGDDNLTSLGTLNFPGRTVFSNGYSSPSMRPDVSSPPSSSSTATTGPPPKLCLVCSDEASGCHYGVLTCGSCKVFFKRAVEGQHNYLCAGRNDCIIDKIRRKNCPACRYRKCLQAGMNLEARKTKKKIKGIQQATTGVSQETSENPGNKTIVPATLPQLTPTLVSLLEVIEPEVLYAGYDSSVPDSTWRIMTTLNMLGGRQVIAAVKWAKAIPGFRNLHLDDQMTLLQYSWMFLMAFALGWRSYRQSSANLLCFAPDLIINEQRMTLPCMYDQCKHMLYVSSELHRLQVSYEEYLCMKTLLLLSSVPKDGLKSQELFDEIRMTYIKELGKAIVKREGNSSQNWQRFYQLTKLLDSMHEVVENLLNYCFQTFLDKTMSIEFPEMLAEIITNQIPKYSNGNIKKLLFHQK

[5] = target: Glucocorticoid receptor (Homo sapiens) (UniProt P04150); test: GR-EFC Redistribution (AID 451; calls by dose curve; note: potency is the fitted concentration of half-maximal effect); settings: CHO-K1 GR-EFC translocation, beta-gal luminescence, 2 h
How it was run: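 Translocation of GR-ED fusion to nuclear EA restores b-gal, read by luminescence after 1 h room-temperature detection. Engineered CHO-K1 biosensor cells, 1,000/well, exposed 2 h at 37 C to titrations up to 46 uM final.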

[6] = target: Mitogen-activated protein kinase 10 (Mus musculus) (UniProt Q61831); test: JNK3 AlphaScreen Assay (AID 530; active = well fitted curve in either direction with a large enough effect, not every such curve was filed as active;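 note: kinase came from lysate of stimulated human HepG2 cells; signal reports phosphorylation of biotinylated GST-cJun 1-79 at Ser73 with 10 µM ATP; % is set by controls: 0 for no effect and ±100 for the full control effect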)
How it was run: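 Compound titrations were preincubated 15 minutes at room temperature with substrate, antibody and pre-activated JNK3-containing HepG2 lysate. Reactions were started with 10 uM ATP and stopped with EDTA-containing bead buffer for AlphaScreen detection.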

[7] = target: 3',5'-cyclic-AMP phosphodiesterase 4B (Homo sapiens) (UniProt Q07343); test: qHTS Assay for Inhibitors of PDE-IV (AID 607; active = well fitted activation curve with a large enough effect in the main read-out, with a control signal flat, not every such curve was filed as active; note: % of control where 0% means no effect)
3',5'-cyclic-AMP phosphodiesterase 4B (Homo sapiens), sequence (Q07343 whole entry, looked up): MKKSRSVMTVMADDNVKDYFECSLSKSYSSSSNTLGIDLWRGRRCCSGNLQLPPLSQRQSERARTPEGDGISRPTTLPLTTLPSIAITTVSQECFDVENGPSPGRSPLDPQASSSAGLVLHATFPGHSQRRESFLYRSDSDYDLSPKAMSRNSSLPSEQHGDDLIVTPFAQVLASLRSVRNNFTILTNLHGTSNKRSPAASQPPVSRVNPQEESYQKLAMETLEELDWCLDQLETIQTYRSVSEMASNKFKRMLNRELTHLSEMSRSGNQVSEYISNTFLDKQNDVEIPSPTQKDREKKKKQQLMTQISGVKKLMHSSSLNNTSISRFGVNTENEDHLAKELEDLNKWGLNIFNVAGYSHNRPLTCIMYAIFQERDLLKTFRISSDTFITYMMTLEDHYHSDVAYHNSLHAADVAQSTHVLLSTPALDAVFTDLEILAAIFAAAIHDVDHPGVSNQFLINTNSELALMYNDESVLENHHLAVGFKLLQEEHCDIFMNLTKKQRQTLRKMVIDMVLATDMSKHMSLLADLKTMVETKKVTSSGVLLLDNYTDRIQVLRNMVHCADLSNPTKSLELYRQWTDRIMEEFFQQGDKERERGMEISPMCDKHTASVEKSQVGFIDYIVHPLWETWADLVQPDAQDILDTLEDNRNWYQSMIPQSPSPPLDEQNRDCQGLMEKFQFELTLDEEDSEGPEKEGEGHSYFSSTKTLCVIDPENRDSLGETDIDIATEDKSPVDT
How it was run: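 Cell-based read-out of cAMP via a modified cyclic nucleotide-gated channel and membrane potential dye (535/590 nm) in HEK293 cells expressing PDE4 endogenously. Compounds tested up to 22.9 uM final; 100 uM RO 20-1724 reference.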

[8] = qHTS Assay for Lipid Storage Modulators (AID 1519; calls by dose curve); settings: Drosophila S3 cells, BODIPY lipid droplet/cell ratio, laser cytometry, cells loaded with oleic acid
How it was run: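 Cells seeded at 5,000 per well were treated with compounds over a concentration series and loaded with oleic acid (400 uM, as added). Lipid droplet fluorescence (488 nm excitation, 500-530 nm channel) was read by laser-scanning cytometry and normalized to 20 uM Triacsin C.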

[9] = target: Ubiquitin carboxyl-terminal hydrolase 1 (Homo sapiens) (UniProt O94782); test: Inhibitors of USP1/UAF1: Pilot qHTS (AID 504865);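 note: rhodamine fluorescence freed from ubiquitin-rhodamine substrate followed over time; top concentration of the series differs between compounds; % is set by controls: 0 for no effect and ±100 for the full control effect; nearly all actives have a fitted effect of over 35% in size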
Ubiquitin carboxyl-terminal hydrolase 1 (Homo sapiens), sequence (O94782 whole entry, looked up): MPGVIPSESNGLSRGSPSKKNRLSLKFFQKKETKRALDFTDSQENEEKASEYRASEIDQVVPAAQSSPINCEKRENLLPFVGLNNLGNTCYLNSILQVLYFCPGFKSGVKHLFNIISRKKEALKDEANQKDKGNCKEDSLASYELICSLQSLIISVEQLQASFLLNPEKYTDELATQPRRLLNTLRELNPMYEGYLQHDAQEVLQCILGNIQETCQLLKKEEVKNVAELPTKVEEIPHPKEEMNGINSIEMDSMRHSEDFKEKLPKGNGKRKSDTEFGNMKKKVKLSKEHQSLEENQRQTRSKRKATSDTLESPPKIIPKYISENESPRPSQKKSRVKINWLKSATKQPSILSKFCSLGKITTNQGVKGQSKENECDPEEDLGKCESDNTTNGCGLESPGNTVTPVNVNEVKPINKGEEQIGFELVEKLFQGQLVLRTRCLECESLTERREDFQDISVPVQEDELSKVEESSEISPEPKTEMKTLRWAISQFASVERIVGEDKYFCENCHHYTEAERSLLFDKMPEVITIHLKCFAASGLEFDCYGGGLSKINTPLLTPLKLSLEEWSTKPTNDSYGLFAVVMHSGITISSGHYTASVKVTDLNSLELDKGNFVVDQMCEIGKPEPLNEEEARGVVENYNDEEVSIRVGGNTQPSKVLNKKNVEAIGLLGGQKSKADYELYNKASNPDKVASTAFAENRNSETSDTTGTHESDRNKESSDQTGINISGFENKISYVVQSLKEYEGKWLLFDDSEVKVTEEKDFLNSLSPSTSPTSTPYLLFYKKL
How it was run: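 USP1/UAF1 complex at 1 nM preincubated 15 min at room temperature with compound, then Ub-Rho substrate added at 150 nM final. Fluorescence (480/540 nm) read kinetically in 50 mM HEPES pH 7.8, 0.5 mM EDTA, 1 mM TCEP, 0.1 mg/ml BSA, 0.01% Tween-20.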

[10] = target: Luciferin 4-monooxygenase (Photinus pyralis) (UniProt P08659); test: Biochemical firefly luciferase enzyme assay for NPC (AID 624030);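 note: purified P. pyralis luciferase at 10 nM with luciferin and ATP substrate; 0% = DMSO and -100% = full luciferase inhibition by PTC124 control; nearly all actives have a fitted effect of over 70% in size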
Luciferin 4-monooxygenase (Photinus pyralis), sequence (P08659 whole entry, looked up): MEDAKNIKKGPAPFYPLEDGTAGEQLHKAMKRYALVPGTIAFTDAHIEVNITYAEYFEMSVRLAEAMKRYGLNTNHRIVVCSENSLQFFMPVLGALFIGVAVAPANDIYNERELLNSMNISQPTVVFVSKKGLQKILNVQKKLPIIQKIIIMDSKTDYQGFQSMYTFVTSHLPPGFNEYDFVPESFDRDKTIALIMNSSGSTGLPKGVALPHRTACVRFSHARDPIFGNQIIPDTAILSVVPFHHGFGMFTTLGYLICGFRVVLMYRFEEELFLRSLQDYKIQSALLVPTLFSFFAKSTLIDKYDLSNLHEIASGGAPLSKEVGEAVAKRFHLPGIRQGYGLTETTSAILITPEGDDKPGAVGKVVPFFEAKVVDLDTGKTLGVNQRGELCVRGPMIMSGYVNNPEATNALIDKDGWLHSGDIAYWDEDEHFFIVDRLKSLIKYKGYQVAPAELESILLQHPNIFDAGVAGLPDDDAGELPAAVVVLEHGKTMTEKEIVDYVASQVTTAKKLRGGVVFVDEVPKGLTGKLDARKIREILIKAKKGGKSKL
How it was run: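 Direct inhibition of firefly luciferase enzyme (10 nM final, 50 mM Tris Acetate) assessed by luminescence within 5 minutes. Percent activity scaled between DMSO and PTC124 positive control, with concentration-effect curves classified by fit quality and response.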

[11] = qHTS profiling for inhibitors of Plasmodium falciparum proliferation (AID 504749); note: nearly all actives have a fitted effect of over 60% in size; note: potency is the fitted concentration of half-maximal effect;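 for activity, negative = inhibition: 0% = DMSO vehicle and full inhibition = artemisinin control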; settings: P. falciparum in erythrocytes, SYBR Green DNA, 72 h, at 12.8 µM (top of the series)
How it was run: (§1)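 Infected RBCs, 0.3% parasitemia/2.5% Hct final; cpd 72 h, 37 C, 5% CO2; lysis buffer with saponin/triton/SYBR Green I, o/n RT dark; FI 485/535; norm. to artemisinin (0.29 uM) and DMSO.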

C2A = test: as above; settings: P. falciparum in erythrocytes, SYBR Green DNA, 72 h; series mostly up to 12.8 µM
How it was run: as §1

CP238 = test: as above; settings: P. falciparum in erythrocytes, SYBR Green DNA, 72 h; series mostly up to 12.8 µM
How it was run: as §1

CP256 = test: as above; settings: P. falciparum in erythrocytes, SYBR Green DNA, 72 h; series mostly up to 12.8 µM
How it was run: as §1

FAB9 = test: as above; settings: P. falciparum in erythrocytes, SYBR Green DNA, 72 h; series mostly up to 12.8 µM
How it was run: as §1

JCK = test: as above; settings: P. falciparum in erythrocytes, SYBR Green DNA, 72 h; series mostly up to 12.8 µM
How it was run: as §1

PC49 = test: as above; settings: P. falciparum in erythrocytes, SYBR Green DNA, 72 h; series mostly up to 12.8 µM
How it was run: as §1

SC27B = test: as above; settings: P. falciparum in erythrocytes, SYBR Green DNA, 72 h; series mostly up to 12.8 µM
How it was run: as §1

W2 = test: as above; settings: P. falciparum in erythrocytes, SYBR Green DNA, 72 h; series mostly up to 12.8 µM
How it was run: as §1

[12] = measured here: cell count channel max response
[13] = measured here: lipid channel max response

CCCC(=O)Nc1ncnc2c1ncn2[C@@H]1O[C@H]2COP(=O)(O)O[C@@H]2[C@@H]1OC(=O)CCC
-4.54%: max response [8, 13]
-2.67%: max response [8, 12]
inactive: outcome [1] | activity change, negative = inhibition [2] 16.7% | outcome [3] | Potency [4] > 20.6 µM | Potency [5] > 20.6 µM | Potency [6] | outcome [7] | activity change, negative = inhibition ([8]; at 25.7 µM (top of the series)) -1.42% | Potency [9]

Cc1ccccc1OC[C@H](O)CO
-3.4%: max response [8, 12]
-5.46%: max response [8, 13]
inactive: outcome [1] | activity change, negative = inhibition [2] 11.2% | outcome [3] | Potency [5] > 20.6 µM | Potency [6] | outcome [7] | activity change, negative = inhibition ([8]; at 25.7 µM (top of the series)) -0.676% | Potency [9]

CC[C@H](CC[C@H](C)[C@@H]1CC[C@@H]2[C@H]3CC=C4C[C@@H](O)CC[C@]4(C)[C@H]3CC[C@]21C)C(C)C
inactive: outcome [1] | activity change, negative = inhibition [2] -3.85% | outcome [3] | Potency [4] > 20.6 µM | Potency [5] > 20.6 µM | Potency [6] | outcome [7] | activity change, negative = inhibition ([8]; at 25.7 µM (top of the series)) 2.08% | Potency [9]
-14.8%: max response [8, 12]
-14.7%: max response [8, 13]

CC(=O)/C(C)=N\O
-2.91%: max response [8, 12]
inactive: outcome [1] | activity change, negative = inhibition [2] 4.19% [at 38 µM] | outcome [3] | Potency [5] > 46 µM | Potency [6] | outcome [7] | activity change, negative = inhibition ([8]; at 57.5 µM (top of the series)) -1.01% | Potency [9]
-2.64%: max response [8, 13]
7.38 µM (active) and > 46 µM (inactive): Potency [4]

CC1=C(C(=O)O)N2C(=O)[C@@H](NC(=O)[C@@H](N)c3ccc(O)cc3)[C@@H]2SC1
-1.1%: max response [8, 12]
-2.01%: max response [8, 13]
inactive: outcome [1] | activity change, negative = inhibition [2] -8.2% | outcome [3] | Potency [4] > 20.6 µM | Potency [5] > 20.6 µM | Potency [6] | outcome [7] | activity change, negative = inhibition ([8]; at 25.7 µM (top of the series)) 1.21% | Potency [9] | Potency [10] | activity, negative = inhibition ([11]; parasite line A) 9.01% | activity, negative = inhibition ([11]; parasite line B) 1.57% | Potency (C2A) | Potency (CP238) | Potency (CP256) | Potency (FAB9) | Potency (JCK) | Potency (PC49) | Potency (SC27B) | Potency (W2)

O[C@@](CCN1CCCC1)(c1ccccc1)C1CCCCC1
inactive: outcome [1] | outcome [3] | Potency [4] > 20.6 µM | Potency [5] > 20.6 µM | Potency [6] | activity change, negative = inhibition ([8]; at 25.7 µM (top of the series)) -0.986% | Potency [9] | Potency [10] | activity, negative = inhibition ([11]; parasite line A) -9.23% | Potency (C2A) | Potency (CP238) | Potency (CP256) | Potency (FAB9) | Potency (JCK) | Potency (SC27B)
-9.51%: max response [8, 13]
active: activity change, negative = inhibition [2] -61.1% | Potency (W2) 0.455 µM
-8.38%: max response [8, 12]

COc1cc(C2Oc3cc(C4Oc5cc(O)cc(O)c5C(=O)C4O)ccc3OC2CO)ccc1O (centres undefined)
5.37%: max response [8, 12]
inactive: outcome [1] | activity change, negative = inhibition [2] 22.6% | outcome [3] | Potency [4] > 20.6 µM | activity change, negative = inhibition ([8]; at 57.5 µM (top of the series)) 18.7%
24.8%: max response [8, 13]

c1ccc(CNc2ncnc3nc[nH]c23)cc1
inactive: outcome [1] | activity change, negative = inhibition [2] 7.66% | outcome [3] | Potency [4] > 20.6 µM | Potency [5] > 20.6 µM | Potency [6] | outcome [7] | activity change, negative = inhibition ([8]; at 25.7 µM (top of the series)) -0.17% | Potency [9]
-12.9%: max response [8, 13]
-13.8%: max response [8, 12]

CC(=O)Nc1cc2ccccc2oc1=O
-11.4%: max response [8, 13]
-14.5%: max response [8, 12]
inactive: outcome [1] | activity change, negative = inhibition [2] -6.5% | outcome [3] | Potency [4] > 20.6 µM | Potency [5] > 20.6 µM | outcome [7] | activity change, negative = inhibition ([8]; at 25.7 µM (top of the series)) 2.36% | Potency [9]

C[N+](C)(CCCOc1ccccc1)c1ccccc1
0.349%: max response [8, 12]
inactive: outcome [1] | activity change, negative = inhibition [2] -17.9% | outcome [3] | Potency [4] > 20.6 µM | Potency [5] > 20.6 µM | Potency [6] | outcome [7] | activity change, negative = inhibition ([8]; at 25.7 µM (top of the series)) 3.08% | Potency [9]
5.95%: max response [8, 13]

NC[C@@H]1O[C@H](O[C@H]2[C@H](O)[C@H](O[C@@H]3O[C@H](CO)[C@@H](O)[C@H](N)[C@@H]3O)[C@@H](N)C[C@H]2N)[C@@H](O)[C@H](O)[C@@H]1O
-1.61%: max response [8, 12]
inactive: outcome [1] | activity change, negative = inhibition [2] -3.83% | outcome [3] | Potency [5] > 20.6 µM | Potency [6] | outcome [7] | activity change, negative = inhibition ([8]; at 25.7 µM (top of the series)) -4.16% | Potency [10] | activity, negative = inhibition ([11]; parasite line A) 3.46% | activity, negative = inhibition ([11]; parasite line B) 7.68% | Potency (C2A) | Potency (CP238) | Potency (CP256) | Potency (FAB9) | Potency (JCK) | Potency (PC49) | Potency (SC27B) | Potency (W2)
-7%: max response [8, 13]

N[C@H](Cc1cc(I)c(Oc2ccc(O)c(I)c2)c(I)c1)C(=O)O
8.52%: max response [8, 12]
inactive: outcome [1] | activity change, negative = inhibition [2] -4.32% | outcome [3] | Potency [4] > 20.6 µM | Potency [5] > 20.6 µM | Potency [6] | outcome [7] | activity change, negative = inhibition ([8]; at 25.7 µM (top of the series)) -1.62%
3.42%: max response [8, 13]

CN[C@H]1[C@@H](O)[C@@H](NC)[C@@H]2O[C@@]3(O)C(=O)C[C@@H](C)O[C@H]3O[C@H]2[C@H]1O
1.41%: max response [8, 12]
inactive: outcome [1] | activity change, negative = inhibition [2] -11.9% | outcome [3] | Potency [4] > 20.6 µM | Potency [6] | outcome [7] | activity change, negative = inhibition ([8]; at 25.7 µM (top of the series)) 0.684% | Potency [9] | Potency [10] | activity, negative = inhibition ([11]; parasite line A) -10.3% | activity, negative = inhibition ([11]; parasite line B) -0.369% | Potency (C2A) | Potency (CP238) | Potency (CP256) | Potency (FAB9) | Potency (JCK) | Potency (PC49) | Potency (SC27B) | Potency (W2)
2.93%: max response [8, 13]
